Peg3 promoter – Peg3 promoter activity inhibition. HeLa PEG-Prom luciferase reporter, luminescence, overnight. inhibition, % at 20 µM. hit rate 1.7% among 360,000;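 active means inhibition of at least 50% at 20 µM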
MITF TRPM1 inh – inhibitors of MITF-driven TRPM1 promoter in melanoma cells | SK-MEL-5 TRPM1 promoter luciferase, 24 h | inhibition, % at 12.5 µM | hit rate 0.83% among 330,000 | AID 488899;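 active means mean inhibition across replicates of 60% or more, whatever share of single replicates reaches that level; inconclusive means some that reach 60%, reason not given; inactive means mean inhibition across replicates below 60%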
LMP1 NFkB inh – reduces LMP1-driven NF-kappaB luciferase signal. LMP1-induced NF-kappaB luciferase reporter cells, luminescence. inhibition, % at 12.5 µM. hit rate 0.69% among 350,000; in the data active means inhibition above about 41%; inconclusive means no clear call, values can overlap the other calls;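 further: 0% = neutral control wells and 100% = reference inhibitor control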
Shn3 3UTR inh – reduces Shn3 3'UTR luciferase signal in osteoblasts | Clone20 osteoblast Shn3 3'UTR firefly luciferase, 24 h | inhibition, % at 12.5 µM | hit rate 0.52% among 360,000 | AID 588674;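 active means mean inhibition of at least 75% with every replicate also reaching 75%; inconclusive means mean inhibition at least 75% but some replicate below; inactive means mean inhibition below 75%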;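 further: 0% = median of neutral control wells and 100% = pilot-screen positive control compound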
TROY signal inh – blocks TROY-dependent signaling in reporter cells; Q293 LMP1-TROYcd NF-kB luciferase reporter, 4 h; inhibition, % at 10 µM; hit rate 0.98% among 360,000; AID 1347056;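 active means compounds whose plate-normalised and pattern-corrected inhibition of the luciferase reporter signal at the single screening dose is 50% or more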
TWEAK Fn14 block – TWEAK-Fn14 signaling inhibition | TWEAK-stimulated Fn14 reporter cells, luciferase luminescence, 8 h | hit rate 2% among 360,000 | inhibition, % at 10 µM | AID 1159606; in the data active means inhibition above about 50%
Numbers without * were called inactive; ? = inconclusive; . = not tested or not shown; ! = a repeat was not active. An excerpt weighted towards active compounds, which were near 4.1% of everything screened.

SMILES | Peg3 promoter | MITF TRPM1 inh | LMP1 NFkB inh | Shn3 3UTR inh | TROY signal inh | TWEAK Fn14 block
Cc1c(CCO)c(=O)n2n1CCCC2 | -7.6 | -2.2 | 52.1* | -19.9 | -2.4 | -1.0
COc1ccccc1N1CCN(C(=O)Cn2nc(C(F)(F)F)c3c2CCC3)CC1 | 17.1 | 2.8 | -8.5 | -22.3 | . | 52.8*
Cc1ccc(NC(=O)c2sc3ccccc3c2Cl)nc1 | -89.5 | 15.7 | 32.2 | 20.8 | 52.1* | 75.4*
CN1C/C(=C/c2ccncc2)C(=O)/C(=C/c2ccncc2)C1 | 5.6 | 8.5 | 3.7 | -1.7 | 9.2 | 7.9
CCc1cccc(C)c1NC(=O)C1CCN(C(=O)c2ccc([N+](=O)[O-])cc2)CC1 | 9.8 | -3.3 | 1.5 | 1.9 | -9.7 | 0.8
O=C(CCN1C(=O)/C(=C/c2ccccc2Cl)SC1=S)Nc1ccccc1C(=O)O | 5.2 | 10.7 | -4.9 | -7.9 | 45.5 | 10.2
CCCOC(=O)Nc1cc(OC)ccc1[N+](=O)[O-] | -50.1 | -15.9 | -19.6 | -3.4 | -20.5 | 2.1
CCN(CC)c1ccc(/C=N/NC(=O)c2ccc3nc[nH]c3c2)c(O)c1 | 20.9 | 58.5 | 52.7* | 92.1* | -5.3 | -37.4
COc1ccc2[nH]c(C)c(CCN(Cc3cccs3)C(=S)Nc3ccc(F)cc3)c2c1 | -8.0 | 8.5 | 2.0 | 86.2* | 11.9 | 5.0
C#CCOCCOCCOCCNc1nc(N2CCN(C(=O)CCCCCCCCCCNC(=O)[C@H]([C@@H](C)CC)n3cc(CCCCN=C(N)N)nn3)CC2)nc(N2CCN(C(=O)CCCCCCCCCCNC(=O)[C@H](CO)n3cc(CCCCCN)nn3)CC2)n1 | 27.7 | 85.2* | 3.0 | 29.0 | 20.9 | -0.3
CSc1nnc(NC(=O)c2nc(S(=O)(=O)Cc3ccccc3F)ncc2Cl)s1 | 105.9* | 75.0* | 12.8 | 96.3* | 7.3 | 97.2*
O=C(CCNC(=O)C1CCN(S(=O)(=O)c2ccc(F)cc2)CC1)NCc1ccccc1 | 1.7 | 6.6 | -3.4 | 0.0 | 13.1 | -17.1
Cc1onc(-c2c(Cl)cccc2Cl)c1C(=O)N[C@@H]1C(=O)N2[C@@H]1SC(C)(C)[C@@H]2C(=O)O | -4.9 | 17.2 | 74.8*! | 91.0*! | 3.5 | -14.1
COc1cc(OC)cc(OC(=O)C2CCN(S(=O)(=O)c3ccc(OC)c(OC)c3)CC2)c1 | -7.0 | 2.1 | 2.8 | -4.1 | 1.9 | -3.2
COc1ccc(NC(=O)/C(Cl)=C(/Cl)S(=O)(=O)Cc2ccccc2)cn1 | 100.1* | 94.4* | 90.0* | 97.3* | 76.7* | 101.3*
Cc1nnc(NC(=O)c2sc3ccccc3c2Cl)s1 | -81.9 | -24.1 | 22.8 | -30.9 | -21.5 | 45.9
Cc1ccc(/C=C(\NC(=O)c2ccccc2)C(=O)NC2CCN(Cc3ccccc3)CC2)o1 | -3.8 | 7.4 | -4.6 | 0.3 | 0.2 | -1.1
CC(/C=N/NC(=O)c1cc(-c2cccn2C)n[nH]1)=C\c1ccccc1 | -20.3 | 8.9 | -1.2 | -4.9 | -8.4 | 1.5
COc1ccc(CC(=O)NNC(=O)c2cc(C)[nH]n2)cc1 | 62.4* | -2.7 | -1.6 | -15.1 | -10.0 | 3.9
COc1cccc(CN(C)CC(=O)Nc2cccc(S(N)(=O)=O)c2)c1OC | 3.7 | 2.4 | 5.0 | -1.0 | -10.9 | 5.7
Cc1c(C(=O)N2CCN(c3ccccn3)CC2)sc2ncnc(N3CCOCC3)c12 | 7.4 | 16.8 | -3.1 | 27.4 | 16.9 | 10.5
COCC1CCCCN1C(=O)c1cc(COc2ccc3ncccc3c2)on1 (stereo not drawn) | -0.7 | 28.3 | 15.8 | 88.7* | 23.8 | 30.2
CCCOc1ccc(C(=O)Nc2ccc(Cl)cn2)cc1 | -85.3 | -16.3 | -12.4 | -3.3 | 10.2 | 56.7*
N#Cc1cc2c(nc1SCC(=O)N1CCOCC1)CCCCC2 | -19.6 | 17.2 | 29.1 | 32.1 | 80.8* | 94.9*
CC[n+]1c(/C=C/c2ccc(OC)c(OC)c2)ccc2ccccc21 | -295.0 | -73.6 | -48.0 | -107.7 | 31.2 | -14.7
SMILES | Peg3 promoter | MITF TRPM1 inh | LMP1 NFkB inh | Shn3 3UTR inh | TROY signal inh | TWEAK Fn14 block
CCC1(c2ccc(Cl)cc2)NC(=O)N(CC(=O)N2CCN(C(=O)c3ccco3)CC2)C1=O (stereo not drawn) | 8.3 | 13.1 | -2.0 | 9.4 | 0.3 | -10.7
CN(C)S(=O)(=O)c1ccc(Cl)c(NC(=O)CN2C(=O)NC(C)(C3CC3)C2=O)c1 (stereo not drawn) | 17.9 | 11.4 | 2.7 | 11.1 | 0.7 | 6.2
Cc1noc2ncnc(Sc3c(Cl)cccc3Cl)c12 | 96.8* | 34.5 | -5.1 | 1.6 | 57.0* | 25.2
Oc1ccccc1N=Nc1ccccc1O | -13.4 | 9.0 | 67.1* | 68.8 | -28.9 | -28.9
CCN(CC)C(=O)C1CCCN(C(=O)c2cc(COc3ccc4ncccc4c3)on2)C1 (stereo not drawn) | 18.7 | 20.6 | 6.5 | 46.3 | 0.3 | 18.1
CCn1c(CNC(=O)c2ccccc2F)nnc1SCC(=O)NC1CCCCC1C (stereo not drawn) | 2.6 | 9.1 | -28.4 | 4.9 | 8.0 | 7.2
CCN(CC)S(=O)(=O)c1ccc(C)c(NC(=S)N2CCN(C/C=C/c3ccccc3)CC2)c1 | 24.4 | 51.8 | 25.9 | 88.0* | 3.4 | 30.0
Cc1ccc(-c2[nH]ncc2/C=N/n2c(COc3ccccc3)nc3ccccc3c2=O)cc1 | 52.1* | -2.5 | 9.4 | -2.2 | 26.6 | 37.4
COc1ccccc1N(C)S(=O)(=O)c1ccc(C(=O)Nc2cc(F)ccc2C)cc1 | 15.3 | 12.2 | -7.0 | 82.9* | 27.8 | -11.1
Cc1ccc(Nc2nc3ccccc3n3cnnc23)cc1Cl | -41.3 | -12.5 | -4.2 | -21.2 | -21.1 | -2.1
O=C(N/N=C/c1cccnc1)c1ccccc1 | -48.6 | -16.8 | -4.1 | 0.1 | -57.7 | 5.7
Nc1cccc2c1C(=O)N(CCOc1ccccc1F)C2=O | -130.6 | -12.2 | -11.7 | -31.4 | 18.6 | 58.6*
COc1ccc(C(=O)Nc2nc(-c3ccc([N+](=O)[O-])cc3)c(-c3ccccc3)s2)cc1 | 15.7 | 1.0 | 20.1 | 24.5 | 6.0 | 56.7*
COc1ccc(NC(=O)/C(Cl)=C(/Cl)S(=O)Cc2ccc(Cl)cc2)cn1 (stereo not drawn) | 104.0* | 93.7* | 77.8* | 96.3* | 89.8* | 100.8*
C=C1C[C@@H]2C[C@@H]2CN(S(=O)(=O)c2ccc(C)cc2)[C@@H]1c1ccco1 | . | . | . | . | 15.9 | 9.6
CN(C(=O)c1cnc(N2CCN(c3ncccn3)CC2)c2ccccc12)c1ccc(Cl)cc1 | 61.6* | -4.7 | -1.8 | 11.7 | 40.7 | 48.8
COc1ccc(C(C(=O)NC2CCCC2)N(C(=O)c2snc(-c3ccc(F)cc3)c2N)c2cccc(F)c2)cc1 (stereo not drawn) | 50.6* | 18.5 | -68.0 | 3.7 | -31.6 | -87.6
O=C1CCN(CCCN2CCC(=O)N(Cc3ccccc3)C2=S)C(=S)N1Cc1ccccc1 | -29.9 | . | -9.7 | 34.8 | 5.2 | 23.5
Nc1ccccc1Nc1cccc(C(F)(F)F)c1 | 20.8 | -15.5 | 2.3 | -6.6 | 18.6 | 50.3*

Assay outcomes as filed in PubChem.
